Experimental data: PubChem BioAssay (NCI)
Compounds without any hit were thinned out: in the full panel of roughly 79,000, 15% have a hit. The source made the active and inactive calls. No stated cut-off is given here; in the data, active means growth inhibition above about 70%; inactive means the rest.

Legend:
[1] = NCI Yeast Anticancer Drug Screen. Data for the rad50 strain (AID 155);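 further: 0% = growth of vehicle-only cultures of the same strain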; conditions: S. cerevisiae rad50 strain growth inhibition, active compounds read high
How it was run: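 A DNA repair-deficient yeast mutant serves as the test organism; compound-induced growth inhibition is calculated against vehicle-treated cells.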

[2] = NCI Yeast Anticancer Drug Screen. Data for the mec2-1 strain (AID 157); conditions: S. cerevisiae mec2-1 strain, active compounds read high
How it was run: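 Mutant yeast (mec2-1) grown with compound; growth inhibition relative to vehicle control reported.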

[3] = NCI Yeast Anticancer Drug Screen. Data for the sgs1 mgt1 strain (AID 161);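 further: 0% = growth of cultures given vehicle only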; conditions: S. cerevisiae sgs1 mgt1 strain, active compounds read high
How it was run: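 Growth of a repair-deficient yeast mutant was monitored after compound treatment and expressed as inhibition relative to vehicle-treated cultures.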

[4] = NCI Yeast Anticancer Drug Screen. Data for the cln2 rad14 strain (AID 165);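 further: 0% = growth equal to vehicle treated cultures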; conditions: S. cerevisiae cln2 rad14 strain, active compounds read high
How it was run: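 Readout is yeast growth inhibition versus vehicle-treated controls, using a strain with cln2 and rad14 alterations exposed to compound.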

[5] = NCI Yeast Anticancer Drug Screen. Data for the bub3 strain (AID 167); conditions: S. cerevisiae bub3 mutant strain, active compounds read high
How it was run: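 Inhibition values come from growth of compound-treated mutant yeast normalised to vehicle-treated controls.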

[6] = NCI Yeast Anticancer Drug Screen. Data for the mlh1 rad18 strain (AID 175); conditions: S. cerevisiae mlh1 rad18 strain growth inhibition, active compounds read high
How it was run: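 Genetically defined yeast (DNA repair-deficient) exposed to compounds; growth inhibition determined relative to vehicle.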

[7] = at 5.0 µM (retest, dose inferred, filed as 0.5)
[8] = at 50.0 µM (retest, dose inferred, filed as 5.0)

Measured: growth inhibition

CCCCC/C(=C/C=C/c1ccc(Cl)cc1)CN(C)C
active: [1]; [8] 97% | [1]; at 50.0 µM 99.5% | [2]; [8] 98% | [2]; at 50.0 µM 99.8% | [3]; [8] 98% | [3]; at 50.0 µM 99.7% | [4]; [8] 97% | [4]; at 50.0 µM 99.5% | [5]; [8] 98% | [5]; at 50.0 µM 99.8% | [6]; [8] 97% | [6]; at 50.0 µM 99.7%
inactive: [1]; [7] 11% | [2]; [7] 8% | [3]; [7] 49% | [4]; [7] 13% | [5]; [7] 6% | [6]; [7] 7%

COc1cc(C2c3cc4c(cc3[C@@H](OCCN)[C@H]3COC(=O)C23)OCO4)cc(OC)c1O (stereo not given in full)
inactive: [1]; [7] 47% | [1]; at 50.0 µM 52.2% | [2]; [7] 11% | [2]; [8] 55% | [3]; [7] 29% | [3]; [8] 63% | [3]; at 50.0 µM 69.5% | [4]; [7] 29% | [4]; [8] 28% | [4]; at 50.0 µM 49.6% | [5]; [7] 24% | [5]; [8] 44% | [5]; at 50.0 µM 49.5% | [6]; [7] 19% | [6]; [8] 68%
active: [1]; [8] 93% | [2]; at 50.0 µM 77.2% | [6]; at 50.0 µM 80.7%

CC(CN1CCCCCCC1)C(c1ccccc1)c1ccccc1 (stereo not given)
inactive: [1]; [7] 2% | [1]; at 50.0 µM 66.3% | [2]; [7] -3% | [2]; at 50.0 µM 61.8% | [3]; [7] 7% | [4]; [7] -5% | [5]; [7] -2% | [6]; [7] -3%
active: [1]; [8] 81% | [2]; [8] 76% | [3]; [8] 98% | [3]; at 50.0 µM 94.1% | [4]; [8] 73% | [4]; at 50.0 µM 96.2% | [5]; [8] 87% | [5]; at 50.0 µM 98.5% | [6]; [8] 89% | [6]; at 50.0 µM 86.5%

COc1ccc(/C=C2\CCCc3ccccc3C2=O)cc1
active: [2]; [8] 86% | [3]; [8] 86% | [3]; at 50.0 µM 77.7% | [5]; [8] 90% | [5]; at 50.0 µM 80.4% | [6]; [8] 81%
inactive: [1]; [7] -3% | [1]; [8] 33% | [1]; at 50.0 µM 60.2% | [2]; [7] 2% | [2]; at 50.0 µM 53.3% | [3]; [7] 9% | [4]; [7] -12% | [4]; [8] -3% | [4]; at 50.0 µM 20% | [5]; [7] 64% | [6]; [7] 5% | [6]; at 50.0 µM 62.2%

COc1cc(C(=O)C=[N+]=[N-])c([N+](=O)[O-])c(OC)c1OC
inactive: [1]; [7] 12% | [1]; at 50.0 µM 63.2% | [2]; [7] 22% | [3]; [7] 19% | [4]; [7] 11% | [4]; [8] 51% | [4]; at 50.0 µM 41.9% | [5]; [7] 9% | [5]; [8] 67% | [6]; [7] 8%
active: [1]; [8] 77% | [2]; [8] 91% | [2]; at 50.0 µM 90.8% | [3]; [8] 92% | [3]; at 50.0 µM 91.8% | [5]; at 50.0 µM 93.2% | [6]; [8] 89% | [6]; at 50.0 µM 94.4%

COc1cc(NCCCCCNC(C)C)c2ncc(C)c(C)c2c1
active: [1]; at 50.0 µM 75.7% | [5]; at 50.0 µM 79%
inactive: [1]; [7] 3% | [1]; [8] 36% | [2]; [7] -4% | [2]; [8] 6% | [2]; at 50.0 µM 44.5% | [3]; [7] 3% | [3]; [8] 23% | [3]; at 50.0 µM 61.4% | [4]; [7] 7% | [4]; [8] 20% | [4]; at 50.0 µM 12.1% | [5]; [7] 3% | [5]; [8] 35% | [6]; [7] 9% | [6]; [8] 27% | [6]; at 50.0 µM 55.4%

Brc1ccc(CCNCCN2CCCCC2)cc1
active: [6]; [8] 89%
inactive: [1]; [7] 19% | [1]; [8] 65% | [1]; at 50.0 µM 50.9% | [2]; [7] 25% | [2]; [8] 68% | [2]; at 50.0 µM 21% | [3]; [7] 24% | [3]; [8] 68% | [3]; at 50.0 µM 63.2% | [4]; [7] 45% | [4]; [8] 61% | [4]; at 50.0 µM 37.6% | [5]; [7] 15% | [5]; [8] 57% | [5]; at 50.0 µM 61.1% | [6]; [7] 25% | [6]; at 50.0 µM 45%

COc1ccc(NC(=O)Nc2ccc(Cl)cc2)nn1
inactive: [1]; [7] -1% | [1]; [8] 4% | [1]; at 50.0 µM -10% | [2]; [7] -4% | [2]; [8] -3% | [2]; at 50.0 µM 20.4% | [3]; [7] -3% | [3]; [8] 3% | [3]; at 50.0 µM 1.3% | [4]; [7] -14% | [4]; [8] -8% | [4]; at 50.0 µM 33.8% | [5]; [7] -9% | [5]; [8] -7% | [5]; at 50.0 µM -8.05% | [6]; [7] -7% | [6]; [8] 3% | [6]; at 50.0 µM -3.9%

CCCCCCCCCCCCCCNCC(OCC)OCC
inactive: [1]; [7] 69% | [2]; [7] 62% | [4]; [7] 61%
active: [1]; [8] 98% | [1]; at 50.0 µM 90.7% | [2]; [8] 99% | [2]; at 50.0 µM 93.4% | [3]; [7] 83% | [3]; [8] 99% | [3]; at 50.0 µM 93.2% | [4]; [8] 98% | [4]; at 50.0 µM 90.5% | [5]; [7] 75% | [5]; [8] 99% | [5]; at 50.0 µM 91.5% | [6]; [7] 85% | [6]; [8] 98% | [6]; at 50.0 µM 91%

C[N+](C)(C)CC(=O)N/N=C/c1oc(-c2c(O)ccc3ccccc23)c(-c2c(O)ccc3ccccc23)c1[N+](=O)[O-]
inactive: [1]; [7] 57% | [1]; [8] 57% | [2]; [7] 47% | [2]; [8] 47% | [3]; [7] 51% | [3]; [8] 51% | [4]; [7] 13% | [4]; [8] 13% | [5]; [7] 44% | [5]; [8] 44% | [6]; [7] 58% | [6]; [8] 58%
active: [1]; at 50.0 µM 90% | [2]; at 50.0 µM 90.6% | [3]; at 50.0 µM 90.2% | [4]; at 50.0 µM 80.9% | [5]; at 50.0 µM 84.4% | [6]; at 50.0 µM 84.2%
